Source: PubChem BioAssay
Sampled rows, rich in hits. Any-hit rate of the full collection: about 13%.
USP30 block: inhibitors of human USP30 deubiquitinase; Ubiquitin carboxyl-terminal hydrolase 30 (Homo sapiens), Q70CQ3; purified USP30, Ub-rhodamine cleavage fluorescence; inhibition, % at 25 µM; 5.3% of 47,000 active
USP28 inh: inhibitors of human USP28 deubiquitinase; 3% of 47,000 active; inhibition, % at 25 µM; purified USP28, Ub-rhodamine cleavage fluorescence, 30 min; AID 1645857, 2021
USP8 inh: inhibitors of human USP8 deubiquitinase. Ubiquitin carboxyl-terminal hydrolase 8 (Homo sapiens), P40818. purified USP8, Ub-rhodamine cleavage fluorescence, 30 min. inhibition, % at 20 µM. 4.2% of 47,000 active. AID 1645853, 2021
USP17 inh: inhibitors of human USP17 deubiquitinase; Ubiquitin carboxyl-terminal hydrolase 17-like protein 5 (Homo sapiens), A8MUK1; purified USP17, Ub-rhodamine cleavage fluorescence, 3 h; inhibition, % at 50 µM; 6.5% of 47,000 active; AID 1645855, 2021
USP10 block: inhibitors of human USP10 deubiquitinase | 1.1% of 47,000 active | inhibition, % at 20 µM | AID 1645856, 2021 | purified USP10, Ub-rhodamine fluorescence, 60 min
Numbers stand for hits; – = inactive; · = no result given. Rule as the data show it: active = inhibition above about 30%; inactive = the rest.

SMILES	USP30 block	USP28 inh	USP8 inh	USP17 inh	USP10 block
COc1c(O)cc(O)c(C(=O)O)c1C(O)C(C)=O (stereo unspecified)	–	–	–	–	–
COc1ccccc1NC(=O)Nc1nnc(CC(=O)N2CCCCC2)s1	–	–	–	–	–
Fc1ccccc1-c1nc(-c2ccncc2)ncc1-c1nnnn1-c1ccccc1	–	–	–	–	–
N#Cc1cccc(NC(=O)C(Cc2c[nH]c3ccccc23)NC(=O)c2cccs2)c1 (stereo unspecified)	33	–	–	–	–
Cc1oc(CNC(=O)Cc2ccccc2Cl)nc1C(=O)N1CCC(C)CC1	–	–	–	–	–
CCc1nc(Sc2ccc3ccccc3c2)c2oc3ccccc3c2n1	52	–	–	51	–
O=C(Cc1noc(-c2ccccc2)n1)Nc1ccccc1	–	–	–	–	–
Cc1cc(Nc2ccc(C(=O)NCc3ccco3)cc2)n2nc(-c3cccnc3)nc2n1	30	–	–	75	–
c1ccc(-c2cc(Nc3c4c(nc5ccccc35)CCCC4)n[nH]2)cc1	–	–	–	44	–
COc1cccc(C(=O)Nc2ccc3c(c2)Sc2ncccc2C(=O)N3C)c1OC	–	–	–	–	–
COc1ccc(Cn2c(=O)[nH]c3cc(C(=O)N4CCC(Cc5ccccc5)CC4)ccc3c2=O)cc1	37	–	–	–	–
Cc1ccc(-c2nc(C)sc2CC(=O)Nc2ccccc2N2CCOCC2)cc1	–	–	–	–	–
Cc1cccc(OCC(=O)NCC2(N3CCOCC3)CCCCC2)c1	–	–	–	–	–
COc1cc2c(=O)c(C(=O)c3ccc(F)cc3)cn(CC(=O)Nc3ccc4c(c3)OCCO4)c2cc1OC	–	–	–	37.3	–
COc1cccc(C2C3=C(NCCN=C3c3ccccc3)C(=O)N2c2ccccc2)c1 (stereo unspecified)	–	–	–	–	–
CC(C)CCC(=O)N1CCC(N2CC(=O)N(C(C)c3ccccc3)C2)CC1 (stereo unspecified)	–	–	–	–	–
COc1ccccc1-c1cc2c(=O)n(Cc3nc(-c4ccccc4C)no3)ccn2n1	46.6	–	–	–	–
O=C(CC1c2ncccc2C(=O)N1c1ccccc1)NCc1cccc(F)c1 (stereo unspecified)	–	–	–	–	–
COC(=O)c1cccnc1-n1c(=O)c2cccnc2n(CC(=O)Nc2cc(Cl)ccc2OC)c1=O	–	–	–	–	–
Cc1nn(-c2ccc(Cl)cc2)c2[nH]c(=O)c(CNCc3ccco3)cc12	–	–	44	–	–
CCCc1ccc(C(=O)NC(C)c2ccncc2)cc1 (stereo unspecified)	–	–	–	–	–
N#Cc1ccc(NC(=O)Nc2cccn(Cc3c(F)cccc3Cl)c2=O)cc1	–	41	89	78	–
COc1ccc(-c2ccnc(-c3ccc(OCc4cccc(F)c4)cc3)n2)cc1	40.7	–	–	56.2	–
Cc1cc(N2CCN(c3ncccn3)CC2)nc2ccc(NC(=O)/C=C/c3ccccc3Cl)cc12	–	40	–	51	–
COc1ccc(CN2C=C(C(=O)Nc3ccccc3C)C(C)=NS2(=O)=O)cc1	–	–	–	–	–
SMILES	USP30 block	USP28 inh	USP8 inh	USP17 inh	USP10 block
CC(C)CCNC(=O)c1ccc2c(=O)n(C3CCCC3)c(=O)[nH]c2c1	–	–	34.4	–	–
Cc1cccc(OCc2cc(-c3ccccc3)no2)c1C	–	48	–	–	–
O=C(Nc1ccc(N2CCN(Cc3ccc(F)cc3)C2=O)nc1)c1ccc2c(c1)OCO2	–	–	–	–	–
CC(=O)N1CCc2cc(S(=O)(=O)NCc3ccc(C)cc3)ccc21	–	–	–	57	–
COC(=O)c1cc(C#N)c(NCc2ccccc2)nc1C	–	–	–	58.8	–
COc1ccccc1CN(CCCn1ccnc1)CC1CCOC1 (stereo unspecified)	–	–	36	–	–
CC(=O)c1ccc(N2CCN(S(=O)(=O)c3cc4c(cc3C)NC(=O)CO4)CC2)cc1	–	32	–	–	–
Cc1cc(=O)n(CC(=O)N2CCCc3ccccc32)c(N2CCOCC2)n1	–	–	–	–	–
Cc1nc2ccccn2c1C1(O)C(=O)Nc2c(Cl)cc(Cl)cc21 (stereo unspecified)	–	–	88	52	–
O=C(CCn1c(=S)oc2ccccc21)Nc1ccc(O)c(-c2nc3ccccc3o2)c1	–	–	33.3	–	–
O=C(Nc1ccccc1)N1CCC(CCOc2ccccc2)CC1	–	–	–	–	–
c1cncc(-c2cnc3sc(NCc4ccc5c(c4)OCO5)nn23)c1	100.7	86.9	36.6	61.1	30.4
COCCn1c(=S)[nH]c2cc(C(=O)NCCSCc3ccccc3)ccc2c1=O	71	–	–	–	–
CC(=O)N1CC2(CCN(C(=O)C(C)(C)C)CC2)Nc2ccccc21	–	–	32	–	–
O=C(O)c1c(CNCc2ccco2)c2ccccc2n1Cc1ccccc1F	–	–	–	–	–
COc1ccc(CCNC(=O)c2cnn(-c3ccc([N+](=O)[O-])cc3)c2C2CCNCC2)c(OC)c1	34	–	–	–	–
CN(C)c1ccc(CNc2nn3c(-c4cccnc4)cnc3s2)cc1	90.6	66.8	–	62.7	–
O=C(Nc1ccccc1)C1COc2ccccc2C1 (stereo unspecified)	–	–	–	32	–
O=C(Nc1ccc(N2CCN(c3ccccc3)C2=O)nc1)C1CCOC1 (stereo unspecified)	35	–	–	–	–
O=C1CO[C@H](c2ccc(NC(=O)c3cc(F)cc(F)c3)cc2)[C@@H](CO)N1	–	–	–	–	–
Fc1ccc(CNc2nn3c(-c4cccnc4)cnc3s2)cc1	–	–	–	–	–
O=C(NCc1ccco1)c1ccc2c(c1)N(Cc1cccc(F)c1)C(=O)c1ccccc1S2	–	–	–	58	–
COc1cccc(CC(=O)N2CC[C@H]3[C@H]2CCN3c2ncccn2)c1	–	–	–	–	–
Cc1cccc(N2CCN(Cc3cc(=O)n4ccsc4n3)CC2)c1C	–	–	–	–	–
CC(C)CCCCCCCCCCCC(=O)O	47	–	–	43	30
NC(=O)c1ccccc1NCc1cc(=O)n2cc(Cl)ccc2n1	–	–	–	–	–
CCn1c(CNc2ccc(Cl)cc2)nnc1SCC(=O)Nc1ccccc1	–	64	–	–	–
CCOc1ccc(CNC(=O)C2CCN(c3nc4cccnc4n(CC)c3=O)CC2)cc1	–	–	–	–	–
